Screening data: PubChem BioAssay, several laboratories
CYP2C19 inhib: blocks human cytochrome P450 2C19; P33261; CYP2C19 Supersomes, luciferin-H EGE luminescence, 30 min; inhibition, % at 5 µM; 96,000 compounds, 21% hits; AID 778;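 active means CYP2C19 inhibition above a set limit at 5 µM in the primary screen, cut at about 50% in these data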;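 further: plate controls were negative control wells for no effect and 2.5 mM tranylcypromine positive control for full effect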
Target sequence (P33261 whole entry, looked up): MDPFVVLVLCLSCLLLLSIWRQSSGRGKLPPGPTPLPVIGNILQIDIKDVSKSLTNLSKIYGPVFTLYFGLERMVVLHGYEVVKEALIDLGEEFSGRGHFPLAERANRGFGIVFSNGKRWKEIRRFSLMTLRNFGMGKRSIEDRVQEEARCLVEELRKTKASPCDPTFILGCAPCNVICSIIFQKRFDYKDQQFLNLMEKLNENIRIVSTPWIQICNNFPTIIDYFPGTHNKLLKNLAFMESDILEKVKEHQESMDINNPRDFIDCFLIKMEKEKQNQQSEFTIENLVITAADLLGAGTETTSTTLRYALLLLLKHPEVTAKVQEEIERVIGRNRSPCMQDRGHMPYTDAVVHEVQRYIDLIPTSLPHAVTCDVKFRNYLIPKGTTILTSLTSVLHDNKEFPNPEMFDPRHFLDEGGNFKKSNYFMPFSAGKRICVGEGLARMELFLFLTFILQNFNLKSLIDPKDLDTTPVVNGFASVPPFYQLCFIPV
PostGolgi yeast: growth inhibition of a yeast mutant, post-Golgi transport screen. post-Golgi transport phenotypic cell assay. inhibition, % at 10 µM. 98,000 compounds, 0.9% hits;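 further: yeast cells grown in 1536-well plates; yeast grown about 18 h at 30C before absorbance read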
CYP2C9 inh: blocks human cytochrome P450 2C9. 96,000 compounds, 20% hits. inhibition, % at 5 µM. AID 777. CYP2C9 Supersomes, luciferin-H conversion, luminescence;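 active means blocking of liver enzyme CYP2C9 beyond about 50% at 5 µM, limit read from the data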
PostGolgi ctrl: inhibits growth of the yeast control strain; inhibition, % at 10 µM; 98,000 compounds, 5% hits; efflux-deficient yeast background strain, growth absorbance A615, 16 h
CYP2C9 act: activators of human CYP2C9; recombinant CYP2C9, luciferin-H conversion, luminescence; active compounds read high; factor 1 = untreated enzyme, 0 = blocked; activation factor at 5 µM; 96,000 compounds, 1.4% hits;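 active means activation factor of 2 or more for CYP2C9 at a 5 µM dose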;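 further: 0 = sulfaphenazole-blocked wells and 1 = vehicle-only wells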
CYP2C19 activ: cytochrome P450 2C19 (human) activation; P33261; recombinant CYP2C19, luciferin-H EGE luminescence; active compounds read high; 0 = fully inhibited enzyme, 1 = untreated enzyme; activation factor at 5 µM; 96,000 tested, under 10 active;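 active means activation factor of at least 2 at 5 µM in the primary screen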;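 further: 0 = wells with 2.5 mM tranylcypromine and 1 = vehicle-only wells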
The depositor's hits bear a star; . = not tested or not shown. A selection: hits, their analogues and other compounds. The true share with any hit is near 32%. Unless noted, no stated cut-off is given here; in the data, active means inhibition above about 30%; inactive means the rest.

SMILES | CYP2C19 inhib | PostGolgi yeast | CYP2C9 inh | PostGolgi ctrl | CYP2C9 act | CYP2C19 activ
O=C(C1CC(c2ccc(F)cc2)=NO1)N1CCc2ccccc2C1 (configuration not stated) | 62.9* | 8.6 | 16.3 | 12.6 | 0.8 | 0.4
CS(=O)(=O)c1ccc(Cl)c(NC(=O)C2CC(=O)N(Cc3ccccc3)C2)c1 (configuration not stated) | 28.9 | -0.6 | 68.5* | -6.1 | 0.3 | 0.7
Cc1cc(C)cc(NC(=O)c2cc(S(=O)(=O)NCc3ccco3)ccc2F)c1 | 13.4 | -2.3 | 37.4 | 2.2 | 0.6 | 0.9
Cc1nc2nc(-c3ccccc3)cn2nc1C | 52.3* | 3.7 | 23.9 | -3.9 | 0.8 | 0.5
COc1ccc(C(=O)O)cc1F | -12.9 | -1.3 | -5.7 | -8.1 | 1.1 | 1.1
COc1ccccc1CNC(=O)C1CCN(S(=O)(=O)c2cccc3cccnc23)CC1 | 64.3* | -2.4 | -154.4 | 21.3 | 2.5* | 0.4
COc1ccc(-c2noc(CSc3nnc(-c4ccncc4)n3-c3ccc(F)cc3)n2)cc1OC | 58.8* | 0.2 | 23.4 | -10.8 | 0.8 | 0.4
CCn1c(Cc2ccccc2)nnc1SCC(=O)Nc1nc2ccccc2s1 | 22.1 | -7.5 | 20.9 | -3.4 | 0.8 | 0.8
CCOc1ccc(C2C(C#N)=C(N)SC(N)=C2C#N)cc1OCC | 57.9* | 16.6 | 83.9* | 7.8 | 0.2 | 0.4
O=C(NCCc1csc(-c2cccnc2)n1)c1ccc(Br)o1 | 51.9* | -3.9 | 42.3 | 0.6 | 0.6 | 0.5
Cc1c(NS(=O)(=O)c2ccc(Br)s2)c(=O)n(-c2ccccc2)n1C | 46.6 | 10.7 | 54.2* | -1.1 | 0.5 | 0.5
CCOC(=O)c1[nH]c2ccc(Br)cc2c1NC(=O)CCN1CCC(C(=O)OCC)CC1 | 76.4* | -1.0 | 49.4 | 1.0 | 0.5 | 0.2
COc1cc(Cl)ccc1NC(=O)COc1ccccc1C(=O)N1CCN(c2ccc(O)cc2)CC1 | 79.3* | -3.7 | 81.7* | 11.6 | 0.2 | 0.2
Cc1cc(C)n(C2=NS(=O)(=O)c3ccccc32)n1 | -6.2 | 7.0 | -17.4 | 4.5 | 1.2 | 1.1
O=C(c1ccc(Nc2cccc(C(F)(F)F)c2)nc1)N1CCCC1 | 59.7* | -2.2 | 66.5* | 10.3 | 0.3 | 0.4
Cc1ccc(-c2noc(C3CCCN(C(=O)C4CCCCC4)C3)n2)o1 (configuration not stated) | 53.1* | -5.9 | 59.6* | 7.0 | 0.4 | 0.5
COC(=O)c1nn(-c2c(C)n(C)n(-c3ccccc3)c2=O)cc1O | 1.8 | -0.2 | 12.2 | 0.5 | 0.9 | 1
Cc1cc(N/C=C2\CCCCC2=O)no1 | 6.7 | 0.9 | -23.7 | -1.1 | 1.2 | 0.9
O=C(NC1CCCCC1)C(c1ccncc1)N(CC1CCCO1)C(=O)C(F)(F)F (configuration not stated) | 57.9* | 9.7 | 41.8 | 7.7 | 0.6 | 0.4
Cc1nc(NC(=O)COc2ccccc2)sc1C(=O)Nc1cccc(Cl)c1 | -2.9 | -2.6 | 4.9 | -9.9 | 1 | 1
COCCCn1c(-c2ccsc2)nc2c1c(=O)[nH]c(=O)n2Cc1ccccc1 | -1.0 | 7.3 | 9.5 | 9.7 | 0.9 | 1
CCc1ccc(CNc2ccc3c(c2)ncn3C)cc1 | 69.5* | 10.2 | 20.7 | -7.3 | 0.8 | 0.3
C=CCn1c(SCC(=O)NCCC2=CCCCC2)nc2ccc(Cl)cc2c1=O | 29.4 | -10.1 | 56.3* | 14.8 | 0.4 | 0.7
O=C(NCc1cccs1)C1CCN(S(=O)(=O)c2cccc3cccnc23)CC1 | 53.8* | 7.3 | -76.6 | . | 1.8 | 0.5
CCc1nc(C)cc(N)c1OCc1ccccc1 | 4.4 | -5.5 | 1.2 | 6.6 | 1 | 1
SMILES | CYP2C19 inhib | PostGolgi yeast | CYP2C9 inh | PostGolgi ctrl | CYP2C9 act | CYP2C19 activ
N#CCC(=O)NCCCOC(=O)Nc1ccc(Cl)c(Cl)c1 | -6.2 | -6.7 | 1.5 | -2.9 | 1 | 1.1
Cc1nc2ncnn2c(N2CCN(C(=O)Cc3cccs3)CC2)c1C | 1.1 | -4.7 | 6.0 | 1.1 | 0.9 | 1
C=CCOc1nc(N2CCCC2)nc(N2CCCC2)n1 | -0.1 | 1.1 | -0.7 | 20.9 | 1 | 1
Cc1ccc(NC(=O)c2c(C)nn(-c3ccccc3)c2Cl)c(C)c1 | 26.8 | 1.0 | 24.5 | 5.0 | 0.8 | 0.7
CCn1c(SCc2nc(-c3cccs3)no2)nnc1-c1c[nH]c2ccccc12 | 14.7 | -7.3 | 56.8* | 15.8 | 0.4 | 0.9
CC(NC(=O)CC(O)(C(F)(F)F)C(F)(F)F)c1ccccc1 (configuration not stated) | 77.6* | 0.9 | 57.1* | 4.9 | 0.4 | 0.2
Cc1cc2ccccc2nc1SCC(=O)N1c2ccccc2CC1C (configuration not stated) | 13.4 | -4.4 | 9.5 | 19.6 | 0.9 | 0.9
O=C(C(Cc1ccccc1)n1cccc1)N1CCN(c2ncccn2)CC1 (configuration not stated) | 43.3 | -2.5 | 68.8* | 5.2 | 0.3 | 0.6
C/C(=N\NC(=O)C1CC1c1ccccc1)c1cccs1 (configuration not stated) | 88.2* | -4.3 | 51.4* | 1.2 | 0.5 | 0.1
CC(=O)Nc1nonc1-c1nc2ccccc2n1Cc1ccccc1 | -13.4 | -0.2 | 2.8 | 10.2 | 1 | 1.1
COc1ccc(S(=O)(=O)N2CCCCCC2)cc1C(=O)OCC(=O)NC(N)=O | 10.1 | -3.6 | 21.2 | -2.2 | 0.8 | 0.9
COCCCNC(=O)c1cccs1 | 15.0 | -2.4 | 9.8 | 20.9 | 0.9 | 0.8
COc1ccc(NC(=O)N2CCOCC2)cc1OC | -3.6 | -0.5 | 1.5 | 5.0 | 1 | 1
Cc1cccc(N2CCN(C(=O)C3CCCCC3)CC2)c1C | 6.7 | 12.9 | -70.8 | 34.2* | 1.7 | 0.9
COc1ccc(Nc2ccc3nnc(-c4ccc(Br)cc4)n3n2)cc1 | -15.4 | 1.6 | 34.0 | 9.4 | 0.7 | 1.2
Cc1cc(NC(=O)CCC(=O)N(CC2CCCO2)C(C(=O)NC2CCCC2)c2cccnc2)no1 (configuration not stated) | -5.3 | 0.9 | 0.4 | 11.8 | 1 | 1.1
Cc1sc(=NC(=O)c2ccco2)n(C)c1-c1ccccc1 | 40.5 | 1.5 | 65.2* | 23.3 | 0.3 | 0.6
CC1(C)C(=O)OC(c2ccccc2)C2(CCCC2)C1=O (configuration not stated) | 90.3* | -4.0 | 21.4 | 16.1 | 0.8 | 0.1
CCn1cc(S(=O)(=O)CC(=O)NC2CCCCC2)c2ccccc21 | 31.7 | 8.7 | 2.9 | 41.5* | 1 | 0.7
Cc1nn(Cc2c(Cl)cccc2Cl)c(C)c1NC(=O)c1sc2ccccc2c1Cl | 34.8 | -12.6 | 28.2 | 12.8 | 0.7 | 0.7
COc1cccc(-n2c(C)nc3cc(C(=O)O)ccc32)c1 | -25.5 | -2.6 | -32.0 | 9.0 | 1.3 | 1.3
COc1ccc(CNC2CCCCC2C)c(OC)c1 (configuration not stated) | 62.4* | 19.1 | 6.9 | 13.5 | 0.9 | 0.4
O=C(O)c1cccc(S(=O)(=O)Nc2ccccc2Cl)c1 | 1.0 | 6.1 | -12.8 | -11.7 | 1.1 | 1
